Our source for the Percent Effect values is ChEMBL document CHEMBL3988442, “University of Dundee, Small-Polar-MMV Screening Library” (2021).

Holding throughout (parameters): scale not given: direction of the effect not stated beside the values
The target in test [1] is Protein translocase subunit SecA (Escherichia coli (strain K12)) (UniProt P10408). The test can be described thus: Assay to Identify E. coli SecA ATPase Inhibitors. It is filed as functional. As to conditions: 30 µM.
Test [2] addresses T1, Ubiquitin-activating enzyme e1, putative (Leishmania donovani (strain BPK282A1)) (UniProt E9BSI1).
T1 sequence (whole entry): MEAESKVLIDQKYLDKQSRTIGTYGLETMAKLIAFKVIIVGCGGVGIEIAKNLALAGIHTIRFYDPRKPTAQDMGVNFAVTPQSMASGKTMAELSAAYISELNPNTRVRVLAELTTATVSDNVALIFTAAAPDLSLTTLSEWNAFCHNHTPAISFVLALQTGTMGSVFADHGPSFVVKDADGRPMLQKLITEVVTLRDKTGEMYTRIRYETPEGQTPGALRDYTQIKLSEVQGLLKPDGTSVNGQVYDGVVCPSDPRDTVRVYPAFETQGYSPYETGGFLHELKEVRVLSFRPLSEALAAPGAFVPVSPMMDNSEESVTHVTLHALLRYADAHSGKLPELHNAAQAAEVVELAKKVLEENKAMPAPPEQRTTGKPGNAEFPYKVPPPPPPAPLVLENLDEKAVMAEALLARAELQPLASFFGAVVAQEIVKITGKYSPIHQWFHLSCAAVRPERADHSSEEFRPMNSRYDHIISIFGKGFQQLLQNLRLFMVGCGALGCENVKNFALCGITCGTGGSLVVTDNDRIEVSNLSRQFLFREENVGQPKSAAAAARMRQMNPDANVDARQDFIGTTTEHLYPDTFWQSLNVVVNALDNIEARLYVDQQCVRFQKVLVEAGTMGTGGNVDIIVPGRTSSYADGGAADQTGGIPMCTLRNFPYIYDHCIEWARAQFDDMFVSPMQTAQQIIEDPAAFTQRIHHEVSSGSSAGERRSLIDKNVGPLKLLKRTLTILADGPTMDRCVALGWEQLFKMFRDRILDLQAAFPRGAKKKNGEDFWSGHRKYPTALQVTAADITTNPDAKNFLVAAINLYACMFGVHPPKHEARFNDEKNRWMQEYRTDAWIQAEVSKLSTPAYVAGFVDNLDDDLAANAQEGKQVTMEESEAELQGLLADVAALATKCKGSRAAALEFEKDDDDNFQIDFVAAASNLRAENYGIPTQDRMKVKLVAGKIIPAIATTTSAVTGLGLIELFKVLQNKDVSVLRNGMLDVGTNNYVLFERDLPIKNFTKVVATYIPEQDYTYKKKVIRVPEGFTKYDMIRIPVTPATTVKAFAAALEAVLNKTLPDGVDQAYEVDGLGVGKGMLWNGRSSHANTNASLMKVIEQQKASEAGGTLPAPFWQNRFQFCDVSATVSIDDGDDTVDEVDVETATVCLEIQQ
The test can be described thus: Leishmania donovani Ubiquitin Activating Enzyme (LdE1). As to conditions: 30 µM. Type of test: functional.

Test [3] concerns the target AMP-activated protein kinase, AMPK (Homo sapiens) (UniProt P54646+O43741+P54619+Q9UGJ0+Q9Y478+Q13131+Q9UGI9). Briefly: AMP-dependent Kinase enzyme assay. An in vitro enzyme assay that detects ADP turnover that is directly proportional to AMPK activity. This uses naive AMPK that is activated during the assay with MK-8722. Type of test: functional. As to conditions: 30 µM.

For test [4], the target named is Sialic acid-binding Ig-like lectin 9 (Homo sapiens) (UniProt Q9Y336). The test can be described thus: Hs-Siglec9 ALPHAscreen SOP 20170721. As to conditions: 10 µM. (In general: In Alpha technology, singlet oxygen from a donor bead excites a nearby acceptor bead.)
Sequence of Sialic acid-binding Ig-like lectin 9 (Homo sapiens) (Q9Y336 whole entry): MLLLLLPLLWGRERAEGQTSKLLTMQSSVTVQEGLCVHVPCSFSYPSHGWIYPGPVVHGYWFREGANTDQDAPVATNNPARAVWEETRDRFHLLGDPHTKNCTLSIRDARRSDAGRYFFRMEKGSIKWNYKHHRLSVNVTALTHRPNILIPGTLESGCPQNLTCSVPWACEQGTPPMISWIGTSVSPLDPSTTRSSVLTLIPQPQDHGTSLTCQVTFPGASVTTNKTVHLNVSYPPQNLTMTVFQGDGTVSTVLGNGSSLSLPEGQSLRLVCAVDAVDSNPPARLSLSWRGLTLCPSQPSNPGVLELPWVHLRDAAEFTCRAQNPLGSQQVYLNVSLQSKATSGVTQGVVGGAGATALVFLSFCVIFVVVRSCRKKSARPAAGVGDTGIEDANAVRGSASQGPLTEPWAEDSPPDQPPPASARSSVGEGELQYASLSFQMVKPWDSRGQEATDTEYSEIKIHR
Another test relates to Trypanosoma cruzi. The test can be described thus: Trypanosoma cruzi phosphomannomutase and mannose-1-phosphate guanylyltransferase assay. The conditions noted are these: 10 µM. It is filed as functional.
In test [5] the target is T2, Arginase-2, mitochondrial (Homo sapiens) (UniProt P78540).
T2 sequence (whole entry): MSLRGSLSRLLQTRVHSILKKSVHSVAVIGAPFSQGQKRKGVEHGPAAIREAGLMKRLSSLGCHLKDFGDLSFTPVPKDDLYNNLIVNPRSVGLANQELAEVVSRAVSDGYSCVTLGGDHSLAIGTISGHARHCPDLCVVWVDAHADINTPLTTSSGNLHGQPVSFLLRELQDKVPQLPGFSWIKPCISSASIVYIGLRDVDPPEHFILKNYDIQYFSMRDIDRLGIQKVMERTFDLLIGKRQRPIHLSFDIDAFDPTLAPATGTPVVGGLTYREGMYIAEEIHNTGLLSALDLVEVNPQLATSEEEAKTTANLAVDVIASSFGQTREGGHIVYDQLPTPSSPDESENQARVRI
Briefly: in vitro enzyme assay to detect the production of urea directly proportional to the activity of Arginase II. Note: in the data most compounds retested in dose-response had high values. The conditions noted are these: 33.3 µM. Type of test: functional.

Test [6] addresses T3, Proteasome subunit beta (Trypanosoma cruzi) (UniProt O96673).
T3 sequence (whole entry): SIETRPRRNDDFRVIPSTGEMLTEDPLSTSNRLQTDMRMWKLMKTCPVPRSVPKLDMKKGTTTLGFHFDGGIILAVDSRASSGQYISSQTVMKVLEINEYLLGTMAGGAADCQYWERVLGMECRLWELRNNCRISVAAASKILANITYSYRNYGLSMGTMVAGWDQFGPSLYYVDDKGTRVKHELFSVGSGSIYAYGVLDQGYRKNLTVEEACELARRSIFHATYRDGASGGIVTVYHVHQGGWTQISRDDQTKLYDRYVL
The test can be described thus: Trypanosoma cruzi proteasome chymotrypsin-like activity (TcProtChymo) assay. Note: in the data most compounds retested in dose-response had high values. It is filed as functional. As to conditions: 9.37 µM.

The species entered for the next test is Homo sapiens. The test can be described thus: To identify inhibition of the IFN signalling (Jak-Stat) pathway via expression of an eGFP reporter gene under the control of an IFN-stimulated response element (ISRE) containing MxA promoter. The conditions noted are these: 30 µM. Type of test: functional. Background: In a reporter assay the amount or activity of a reporter protein is the signal.

For test [7], the target named is T4, Tyrosyl-tRNA synthetase, putative (Trypanosoma cruzi (strain CL Brener)) (UniProt Q4DSP6).
T4 sequence (whole entry): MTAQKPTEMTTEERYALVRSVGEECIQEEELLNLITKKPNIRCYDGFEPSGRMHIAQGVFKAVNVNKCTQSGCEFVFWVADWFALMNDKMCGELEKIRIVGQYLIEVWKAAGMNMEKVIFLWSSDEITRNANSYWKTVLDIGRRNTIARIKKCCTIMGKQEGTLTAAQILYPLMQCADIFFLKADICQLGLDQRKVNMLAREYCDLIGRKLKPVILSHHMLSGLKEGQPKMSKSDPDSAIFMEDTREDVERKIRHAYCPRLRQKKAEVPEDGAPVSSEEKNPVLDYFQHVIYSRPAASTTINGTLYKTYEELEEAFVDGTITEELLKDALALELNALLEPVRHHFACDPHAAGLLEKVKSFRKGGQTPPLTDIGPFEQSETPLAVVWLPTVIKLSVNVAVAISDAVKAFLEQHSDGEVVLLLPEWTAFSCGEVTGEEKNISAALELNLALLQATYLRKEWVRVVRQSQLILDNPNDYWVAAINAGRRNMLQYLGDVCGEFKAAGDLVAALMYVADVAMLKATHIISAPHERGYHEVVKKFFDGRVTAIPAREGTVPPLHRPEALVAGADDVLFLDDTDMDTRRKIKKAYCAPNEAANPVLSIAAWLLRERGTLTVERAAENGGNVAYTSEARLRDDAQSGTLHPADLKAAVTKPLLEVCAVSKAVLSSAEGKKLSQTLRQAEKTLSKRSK
Briefly: Trypanosoma cruzi tyrosyl tRNA synthetase (TcYRS) _High Tyrosine SOP. Note: in the data most compounds retested in dose-response had high values. As to conditions: 30 µM. It is filed as functional.

In test [8] the target is T4, Tyrosyl-tRNA synthetase, putative (Trypanosoma cruzi (strain CL Brener)). The test can be described thus: Trypanosoma cruzi tyrosyl tRNA synthetase (TcYRS) SOP. Type of test: functional. As to conditions: 30 µM.
Test [9] concerns the target Chromo domain-containing protein 1 (Saccharomyces cerevisiae (strain ATCC 204508 / S288c) (Baker's yeast)) (UniProt P32657). The test can be described thus: ScCHD-1 Enzyme Inhibition Assay. Note: in the data most compounds retested in dose-response had high values. As to conditions: 30 µM. Type of test: functional.

For some of these results: Entries with a potency or affinity are not part of this list.

Sequence of Chromo domain-containing protein 1 (Saccharomyces cerevisiae (strain ATCC 204508 / S288c) (Baker's yeast)) (P32657 whole entry, the tested form may be a part): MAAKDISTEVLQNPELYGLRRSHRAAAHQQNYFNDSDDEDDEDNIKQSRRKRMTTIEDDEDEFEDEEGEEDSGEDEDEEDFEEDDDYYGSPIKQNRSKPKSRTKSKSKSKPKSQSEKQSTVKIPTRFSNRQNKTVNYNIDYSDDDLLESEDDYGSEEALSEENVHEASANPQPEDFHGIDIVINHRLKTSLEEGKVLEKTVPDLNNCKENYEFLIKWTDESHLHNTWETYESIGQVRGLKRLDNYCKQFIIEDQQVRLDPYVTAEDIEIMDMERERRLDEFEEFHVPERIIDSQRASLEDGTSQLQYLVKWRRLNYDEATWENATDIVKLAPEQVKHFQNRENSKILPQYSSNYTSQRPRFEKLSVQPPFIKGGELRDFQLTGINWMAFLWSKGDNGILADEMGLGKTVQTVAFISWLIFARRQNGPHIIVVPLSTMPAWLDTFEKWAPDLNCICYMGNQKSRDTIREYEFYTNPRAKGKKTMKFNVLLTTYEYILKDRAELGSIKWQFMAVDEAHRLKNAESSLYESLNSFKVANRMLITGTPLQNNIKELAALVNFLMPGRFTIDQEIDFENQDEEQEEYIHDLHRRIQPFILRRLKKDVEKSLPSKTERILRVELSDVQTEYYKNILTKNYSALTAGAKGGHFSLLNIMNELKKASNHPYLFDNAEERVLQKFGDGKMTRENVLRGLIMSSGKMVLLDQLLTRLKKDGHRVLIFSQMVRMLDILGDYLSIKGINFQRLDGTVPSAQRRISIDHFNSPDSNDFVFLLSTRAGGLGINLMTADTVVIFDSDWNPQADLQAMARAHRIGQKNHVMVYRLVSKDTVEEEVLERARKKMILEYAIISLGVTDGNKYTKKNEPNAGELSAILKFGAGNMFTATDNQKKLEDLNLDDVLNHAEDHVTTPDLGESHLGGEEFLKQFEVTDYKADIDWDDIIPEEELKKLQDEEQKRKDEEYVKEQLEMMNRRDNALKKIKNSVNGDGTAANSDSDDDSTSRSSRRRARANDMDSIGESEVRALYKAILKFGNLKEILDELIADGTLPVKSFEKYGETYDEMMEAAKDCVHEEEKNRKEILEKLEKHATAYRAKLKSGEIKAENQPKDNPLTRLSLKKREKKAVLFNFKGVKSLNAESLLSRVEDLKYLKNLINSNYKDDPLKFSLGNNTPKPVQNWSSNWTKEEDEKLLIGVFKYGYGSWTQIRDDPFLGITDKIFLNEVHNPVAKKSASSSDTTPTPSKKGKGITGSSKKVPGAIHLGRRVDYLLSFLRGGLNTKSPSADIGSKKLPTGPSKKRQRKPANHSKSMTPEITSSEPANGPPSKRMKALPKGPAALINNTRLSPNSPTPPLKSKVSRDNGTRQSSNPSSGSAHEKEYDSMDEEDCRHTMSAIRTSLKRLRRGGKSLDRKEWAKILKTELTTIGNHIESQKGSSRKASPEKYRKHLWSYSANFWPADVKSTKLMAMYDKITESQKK
Sequence of Protein translocase subunit SecA (Escherichia coli (strain K12)) (P10408 whole entry): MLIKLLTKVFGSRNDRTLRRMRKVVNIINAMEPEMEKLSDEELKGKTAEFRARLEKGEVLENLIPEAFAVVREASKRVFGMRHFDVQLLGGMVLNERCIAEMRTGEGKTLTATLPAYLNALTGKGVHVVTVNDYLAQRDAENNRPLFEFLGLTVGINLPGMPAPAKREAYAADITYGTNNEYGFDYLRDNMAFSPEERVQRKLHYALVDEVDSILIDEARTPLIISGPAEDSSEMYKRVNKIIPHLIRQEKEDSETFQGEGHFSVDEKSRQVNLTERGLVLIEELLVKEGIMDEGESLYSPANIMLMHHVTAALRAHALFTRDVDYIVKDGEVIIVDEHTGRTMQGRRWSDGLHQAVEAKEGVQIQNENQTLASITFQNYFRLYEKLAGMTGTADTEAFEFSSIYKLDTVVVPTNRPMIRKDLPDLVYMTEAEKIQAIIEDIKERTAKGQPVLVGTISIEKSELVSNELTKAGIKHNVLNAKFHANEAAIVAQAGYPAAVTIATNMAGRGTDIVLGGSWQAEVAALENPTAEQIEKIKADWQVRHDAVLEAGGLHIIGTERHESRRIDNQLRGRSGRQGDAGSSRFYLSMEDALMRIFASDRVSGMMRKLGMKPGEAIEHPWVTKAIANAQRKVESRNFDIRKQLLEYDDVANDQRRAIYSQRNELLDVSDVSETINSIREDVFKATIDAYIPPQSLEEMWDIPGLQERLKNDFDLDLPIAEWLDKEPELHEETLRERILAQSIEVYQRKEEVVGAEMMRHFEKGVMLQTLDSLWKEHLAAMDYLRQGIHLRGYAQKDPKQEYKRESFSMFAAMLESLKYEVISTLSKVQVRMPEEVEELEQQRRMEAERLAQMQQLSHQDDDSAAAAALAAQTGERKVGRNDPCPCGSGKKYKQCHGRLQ

For `COc1ccc(CN2C[C@@H](OCc3ccccn3)[C@H]3COC[C@H]32)cc1`, the Percent Effect in test [1] was -4.56%; in [2], -8.11%; in test [3], -0.636%; in test [4] it was -1.37%; in the test with Trypanosoma cruzi, -3.62%; in [5], 6.05%. For the same compound, the Percent Effect in [6] is 20.1%; in the test listed under Homo sapiens, 22.6%; in test [7] it was -1.08%; in [8], 12.8%; in [9], 2.02%.
Consider `Cn1cnc(S(=O)(=O)NCCN2CCCCCC2=O)c1Cl`, for which the Percent Effect was -8.78% in [1]; 5.41% in test [2]; -41.8% in test [3]; 6.15% in test [4]; -3.87% in the test on Trypanosoma cruzi; -0.802% in test [5]. Further, the Percent Effect is 0.721% in test [6]; 17.8% in the test listed under Homo sapiens; -0.493% in test [7]; -6.17% in test [8]; -8.21% in test [9].
For `CC(O)CN1CCN(C(=O)c2ccc(Cn3cccc3)cc2)CC1` (stereo not drawn), the Percent Effect in [1] is -2.39%; in test [2], 13.5%; in test [3], -8.63%; in [4] it was -2.4%; in the test with Trypanosoma cruzi it was -3.49%; in test [5] it was -6.81%. The Percent Effect in [6] was 17.8%; in the test filed under Homo sapiens, 6.79%; in test [7], 10.3%; in [8] it was 25.9%; in test [9], -2.47%.
For the compound `COc1ccccc1CC(=O)N1CCC(NCc2cc[nH]c2)CC1`, the Percent Effect in [1] was -0.99%; in test [2] it was 18.9%; in test [3] it was -7.09%; in [4], -3.31%; with Trypanosoma cruzi, 4.92%; in test [5] it was 5.36%. In addition, the Percent Effect in [6] was 16.3%; in the test listed under Homo sapiens, 5.88%; in test [7] it was 11.9%; in [8], 23.2%; in test [9] it was -7.56%.
Take `NC(=O)C1(c2cnccn2)CCCN1Cc1cc2ccccc2o1` (stereo not drawn): the Percent Effect in [1] is -2.52%; in test [2] it was 6.76%; in test [3], 11.2%; in [4] it was 3.94%; in the test on Trypanosoma cruzi it was -1.78%; in test [5] it was -2.09%. Moreover, the Percent Effect is 14.2% in [6]; 1.46% in the test filed under Homo sapiens; 9.68% in test [7]; 16.9% in [8]; -6.96% in test [9].
On to `O=C(CCc1nccs1)N1CCN(c2ccccc2F)CC1`, for which the Percent Effect was -4.98% in test [1]; 7.59% in test [2]; -1.29% in [3]; -1.48% in test [4]; 8.4% in the test with Trypanosoma cruzi; -6.46% in test [5]. Further, the Percent Effect in test [6] is -2.05%; in the test filed under Homo sapiens it was 5.18%; in [7], 2.46%; in [8], 8.86%; in [9], -2.22%.
As to `Cc1nc(C)c(C(=O)NCCNC(=O)Cc2cccc(F)c2)s1`, the Percent Effect in test [1] is -3.25%; in test [2] it was 16.2%; in [3], -2.81%; in test [4] it was 1.34%; in the test on Trypanosoma cruzi, 0.464%; in test [5] it was 0.924%. The Percent Effect in [6] is 17.8%; in the test listed under Homo sapiens, 17.9%; in test [7] it was 9.9%; in test [8], 18.3%; in [9] it was -4.49%.
Turning to `Cc1nc(-c2ccccc2)sc1C(=O)NCCNc1ncccn1`, the Percent Effect in [1] was -4.03%; in test [2], -2.63%; in test [3], -5.12%; in test [4], -0.445%; in the test with Trypanosoma cruzi it was -7.94%; in [5] it was 4.32%. For the same compound, the Percent Effect was determined as 3.98% in test [6]; 8.09% in the test listed under Homo sapiens; 6.4% in test [7]; 11.1% in test [8]; 5.7% in [9].
